Rows were chosen to be rich in hits. Some 4.4% of all compounds tested hit in one or more screens of this group.
PfHsp90 set2: growth inhibition of yeast expressing Plasmodium Hsp90; S. cerevisiae expressing PfHsp90, BacTiter-Glo ATP, 48 h; yeast lacking PDR1 and PDR3 efflux regulators; inhibition, % at 9.4 µM; 310,000 compounds, 0.32% hits;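 active = every replicate shows inhibition above about 80%, whatever the replicate mean, limit read from the data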
tim10-1 inh: tim10-1 yeast growth inhibition. inhibition, % at 20 µM. 330,000 compounds, 2.2% hits. S. cerevisiae tim10-1 ts strain growth, BacTiter-Glo, 24 h;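 active = inhibition of at least 40%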;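 also: mutant grown at 25 °C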
Mot1-301 SUMO: inhibitors of SUMOylation pathway: yeast Mot1-301 growth rescue | S. cerevisiae Mot1-301 growth rescue, ATP luminescence, 38.5C; percent above DMSO median, 100 means doubled | growth rescue, % at 18.8 µM | 320,000 compounds, 1% hits | AID 2716;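 active = every valid replicate shows activation above 250% relative to neutral control wells; inactive = the rest, any valid replicate at or below 250%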
TIM10 inh: TIM10 yeast growth inhibition. S. cerevisiae TIM10 strain growth, BacTiter-Glo luminescence, 24 h. 330,000 compounds, 1.4% hits. inhibition, % at 10 µM;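 active = inhibition of 40% or more at the single tested concentration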;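 also: wild-type TIM10 isogenic control strain grown at permissive 25 °C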
tim23-1 inh: tim23-1 yeast growth inhibition; S. cerevisiae tim23-1 growth, BacTiter-Glo luminescence, 24 h; AID 463212; 330,000 compounds, 1.3% hits; inhibition, % at 20 µM;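 active = growth inhibition of the mutant yeast at or above 50%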;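 also: temperature-sensitive mutant grown at 25 °C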
tim10-1 confirm: tim10-1 yeast growth inhibition, confirmed | S. cerevisiae tim10-1 ts strain growth, BacTiter-Glo, 24 h | AID 463213 | inhibition, % at 20 µM | shares compounds with tim10-1 inh | 7,400 compounds, 56% hits;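 active = inhibition of yeast growth at or above a set limit in either of two repeat tests at 20 µM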;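 also: tim10-1 mutant grown at permissive 25 °C to find synthetic lethal compounds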
Numbers stand for hits.

What do the screens show for `CC(C)(C)C(=O)Nc1ccccc1C(=O)Nc1cc(Cl)ccc1Cl`?
PfHsp90 set2: inactive; tim10-1 inh: 43; TIM10 inh: inactive; tim23-1 inh: inactive; tim10-1 confirm: 36

How did COc1cc(C2NC(=S)NC(O)(C(F)(F)F)C2C(=O)c2cccs2)cc(OC)c1O (centres undefined) do in these assays?
PfHsp90 set2: inactive; tim10-1 inh: inactive; Mot1-301 SUMO: inactive; TIM10 inh: inactive; tim23-1 inh: inactive

How did COc1ccc(CC(=O)OCC(=O)Nc2ncc(Cl)c(C)c2Cl)cc1 do in these assays?
tim10-1 inh: 43.1; TIM10 inh: inactive; tim23-1 inh: inactive; tim10-1 confirm: 30.4

What do the screens show for `O=C(c1cccs1)c1c[nH]cc1-c1ccccc1`?
tim10-1 inh: 52; Mot1-301 SUMO: inactive; TIM10 inh: inactive; tim23-1 inh: inactive; tim10-1 confirm: 38

How did COC(=O)c1ccc(NC(=S)NC(=O)C2CCC2)cc1 do in these assays?
PfHsp90 set2: inactive; tim10-1 inh: inactive; Mot1-301 SUMO: inactive; TIM10 inh: inactive; tim23-1 inh: inactive

What do the screens show for `Cc1ccnc(NC(=S)N2CCN(c3cccc(C(F)(F)F)c3)CC2)c1`?
PfHsp90 set2: inactive; tim10-1 inh: 43; Mot1-301 SUMO: inactive; TIM10 inh: inactive; tim23-1 inh: inactive; tim10-1 confirm: inactive

How did CC(C)Oc1ccc(/C=C(\C#N)C(=O)NC2CC2)cc1 do in these assays?
PfHsp90 set2: inactive; tim10-1 inh: inactive; Mot1-301 SUMO: inactive; TIM10 inh: inactive; tim23-1 inh: inactive

What do the screens show for `COc1ccccc1N1CCN(C(=O)c2ccc(C(C)(C)C)cc2)CC1`?
PfHsp90 set2: inactive; tim10-1 inh: 50; Mot1-301 SUMO: inactive; TIM10 inh: inactive; tim23-1 inh: inactive; tim10-1 confirm: inactive

What do the screens show for `COc1cc(=O)n(C)c2c(OCC3OC(C)(C)OC3(C)C)cccc12` (centres undefined)?
PfHsp90 set2: inactive; tim10-1 inh: inactive; Mot1-301 SUMO: inactive; TIM10 inh: inactive; tim23-1 inh: inactive

How did Cc1sc2ncnc(Sc3ccccc3C(=O)Nc3ccccc3Cl)c2c1C do in these assays?
PfHsp90 set2: inactive; tim10-1 inh: 43; Mot1-301 SUMO: inactive; TIM10 inh: inactive; tim23-1 inh: inactive; tim10-1 confirm: inactive

Results for CC[C@]12c3[nH]c4cc(-c5ccco5)ccc4c3CCN1C(=O)[C@@H](CC(=O)NCCN1CCOCC1)C[C@@H]2C(=O)N1CCN(C(=O)C2CC2)CC1 ?
PfHsp90 set2: inactive; tim10-1 inh: inactive; TIM10 inh: inactive; tim23-1 inh: inactive

Results for CNC(=S)NNC(=O)c1sccc1OCc1ccc(Cl)cc1Cl ?
tim10-1 inh: inactive; TIM10 inh: inactive; tim23-1 inh: inactive

Results for O=C(Oc1c(CN2CCOCC2)cc(Cl)c2cccnc12)c1ccccc1 ?
PfHsp90 set2: inactive; tim10-1 inh: 51; Mot1-301 SUMO: inactive; TIM10 inh: inactive; tim23-1 inh: inactive; tim10-1 confirm: inactive

What do the screens show for `CCc1noc(C)c1C(=O)N(C)CC(=O)Nc1ccc(Br)cc1C`?
tim10-1 inh: inactive; Mot1-301 SUMO: inactive; TIM10 inh: inactive; tim23-1 inh: inactive

What do the screens show for `COc1ccc(-c2csc(NC(=O)c3ccc(S(=O)(=O)N4CCc5ccccc5C4)cc3)n2)cc1`?
PfHsp90 set2: inactive; tim10-1 inh: inactive; Mot1-301 SUMO: inactive; TIM10 inh: inactive; tim23-1 inh: inactive

What do the screens show for `N#Cc1c(N2CCCCC2)nc(N)c2c(N)nc3c(c12)CC(c1ccccc1)O3` (centres undefined)?
PfHsp90 set2: inactive; tim10-1 inh: 40.8; TIM10 inh: inactive; tim23-1 inh: inactive; tim10-1 confirm: inactive

Results for C=CCNC(=O)/C(C#N)=C/c1ccc2c(c1)OCCO2 ?
PfHsp90 set2: inactive; tim10-1 inh: 43.4; Mot1-301 SUMO: inactive; TIM10 inh: inactive; tim23-1 inh: inactive; tim10-1 confirm: inactive

How did CC(NC(=O)c1ccco1)C(c1cccs1)N1CCN(c2ccccc2)CC1 (centres undefined) do in these assays?
PfHsp90 set2: inactive; tim10-1 inh: inactive; Mot1-301 SUMO: inactive; TIM10 inh: inactive; tim23-1 inh: inactive

How did COc1ccc2c(C(=O)CN3CCC(C)CC3)c[nH]c2c1 do in these assays?
PfHsp90 set2: inactive; tim10-1 inh: inactive; Mot1-301 SUMO: inactive; TIM10 inh: inactive; tim23-1 inh: inactive

How did Cc1cnc(NC(=O)c2cccs2)s1 do in these assays?
PfHsp90 set2: inactive; tim10-1 inh: inactive; Mot1-301 SUMO: inactive; TIM10 inh: inactive; tim23-1 inh: inactive
